RXFP1 agonist – qHTS Assay for Agonists of the Relaxin Receptor RXFP1 | Relaxin receptor 1 (Homo sapiens), Q9HBX9 | Potency, µM (doses to about 57.5 µM), without a hit: at the top dose activation, actives largely listed as activators | HEK293T-RXFP1 cAMP TR-FRET, 30 min; response scale: percent of porcine relaxin response, buffer zero | 370,000 compounds, 0.3% hits; active = well fitted activation curve with a large enough effect; inconclusive = small, poorly fitted or top-dose-only effect; also: potency is read from the fitted curve at half-maximal effect; % is scaled to controls: 0 for no effect and ±100 for the full control effect; nearly all actives have a fitted effect of over 60% in size
Target sequence (Q9HBX9 whole entry, looked up): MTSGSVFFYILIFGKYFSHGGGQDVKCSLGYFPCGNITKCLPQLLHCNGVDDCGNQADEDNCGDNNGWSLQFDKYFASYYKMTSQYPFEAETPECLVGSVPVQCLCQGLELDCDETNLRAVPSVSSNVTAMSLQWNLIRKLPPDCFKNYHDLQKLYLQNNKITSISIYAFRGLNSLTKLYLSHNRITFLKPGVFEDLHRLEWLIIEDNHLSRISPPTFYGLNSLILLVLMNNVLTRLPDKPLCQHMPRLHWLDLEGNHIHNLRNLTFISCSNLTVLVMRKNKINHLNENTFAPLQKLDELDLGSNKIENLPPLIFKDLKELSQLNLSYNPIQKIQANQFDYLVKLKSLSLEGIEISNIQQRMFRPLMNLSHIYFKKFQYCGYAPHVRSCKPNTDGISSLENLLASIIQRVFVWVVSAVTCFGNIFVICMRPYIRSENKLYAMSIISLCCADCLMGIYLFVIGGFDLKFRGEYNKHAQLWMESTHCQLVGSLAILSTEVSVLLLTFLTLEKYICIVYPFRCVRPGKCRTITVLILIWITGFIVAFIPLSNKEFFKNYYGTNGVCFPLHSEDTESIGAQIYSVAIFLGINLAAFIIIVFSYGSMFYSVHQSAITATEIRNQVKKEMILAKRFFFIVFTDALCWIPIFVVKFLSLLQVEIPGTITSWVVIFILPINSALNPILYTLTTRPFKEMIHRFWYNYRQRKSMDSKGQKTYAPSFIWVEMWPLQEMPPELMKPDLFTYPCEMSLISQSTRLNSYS
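HEK293 cells stably expressing RXFP1, treated 30 min at 37C with compounds plus PDE4 inhibitor Ro 20174; cAMP measured by HTRF TR-FRET. Normalized to buffer and 29 nM porcine relaxin; EC50 by Hill fit.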
gsp ag – qHTS for Agonist of gsp, the Etiologic Mutation Responsible for Fibrous Dysplasia/McCune-Albright Syndrome: qHTS | AID 624287, 2012 | Potency, µM (doses to about 76.9 µM), inactives show at the highest dose activation (cAMP increase), actives largely listed as activators | gsp mutant cells, cAMP HTRF, 30 min | 340,000 compounds, 0.13% hits; active = well fitted activation curve with a large enough effect; inconclusive = small, poorly fitted or top-dose-only effect, or another doubt; inactive = no such curve, though single readings can be large or run the other way; cell line not stated here;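 also: phosphodiesterase inhibitor Ro 20-1724 added with compounds to block cAMP breakdown; potency is read from the fitted curve at half-maximal effect; nearly all actives have a fitted effect of over 60% in size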
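Cells stably selected in G418 were plated at 2000/well, grown 16-24 hr, then given compounds in DMSO with the PDE inhibitor […] (300 uM solution added) for 30 min at 37C; cAMP was read by HTRF.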
gsp antagonist – qHTS for Antagonists of gsp, the Etiologic Mutation Responsible for Fibrous Dysplasia/McCune-Albright Syndrome: qHTS; gsp-mutant cells, cAMP HTRF, 30 min; Potency, µM (series often up to 76.9 µM), inactives show at the top dose activity change, negative = inhibition, most hits filed as inhibitors; 340,000 compounds, 0.4% hits; calls by dose curve; cell line not stated here;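 also: intracellular cAMP measured with PDE inhibitor Ro 20-1724 present during compound exposure; potency is read from the fitted curve at half-maximal effect; % is scaled to controls: 0 for no effect and ±100 for the full control effect; nearly all actives have a fitted effect of over 65% in size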
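Measurement of cellular cAMP by homogeneous time-resolved fluorescence following a 30 min compound exposure at 37C. The PDE inhibitor […] was present throughout; the assay buffer was DPBS with 0.05% BSA and 0.005% Tween 20.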
RXFP1 antagonist – qHTS Assay for Antagonists of the Relaxin Receptor RXFP1; HEK293-RXFP1, relaxin-stimulated cAMP HTRF, 30 min; stronger effect = lower value; activity change, negative = inhibition, % at 57.5 µM; Relaxin receptor 1 (Homo sapiens), Q9HBX9; 350,000 compounds, 0.59% hits;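 active = activity change of -60% or lower, but not beyond a set lower limit; inconclusive = change between -60% and -40%, or beyond the set limit; inactive = change above -40%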; also: % is scaled to controls: 0 for no effect and ±100 for the full control effect
Akt phos inh – HTS Assay for Inhibitors of Akt Phophorylation: Primary Screen | Neuro2A IGF-stimulated pAkt S473 HTRF, 20 min; stronger effect = lower value | activity change, % for hits at 50 µM | 360,000 compounds, 0.32% hits | AID 651550, 2012; in the data active = activity change below about -80%; inconclusive = mostly about -51% to -80%; also: % is scaled to controls: 0 for no effect and ±100 for the full control effect
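Neuro2A cells in DMEM with 0.5% FBS, overnight at 37 deg C, given compound at single 50 µM final, then IGF (6 nM final) for 20 min at 37 deg C. Lysed; phospho-Akt Ser473 by HTRF after 24 h, 665/615 ratio.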
The depositor's hits bear a star; i = inactive; u = inconclusive; x = no result given; ! = not active in a repeat; [ ] = another dose, or the depositor's remark. Only some compounds are listed: those with a hit (about 1.2% of all), similar ones and a draw of the others.

SMILES	RXFP1 agonist	gsp ag	gsp antagonist	RXFP1 antagonist	Akt phos inh
COc1ccccc1N=c1scc(-c2ccc(S(=O)(=O)N3CCCC3)cc2)n1C	-0.9%	x	x	-20.0	x
CCc1nc(N2CCN(S(C)(=O)=O)CC2)c2c3c(sc2n1)CCCC3	0.2%	0.1%	u	-5.3	i
CCC(=O)O[C@]1(C(=O)COC)[C@@H](C)C[C@H]2[C@@H]3CCC4=CC(=O)C=C[C@]4(C)C3(F)[C@@H](O)C[C@@]21C (some centres not stated)	x	x	x	-31.4	x
COCc1c(C(=O)OCC(=O)c2c(N)n(CC(C)C)c(=O)n(C)c2=O)oc2ccccc12	2.3%	u	u	-15.6	-103.3%*
Cc1noc(C)c1C(=O)OCC(=O)c1c(N)n(CC(C)C)c(=O)n(C)c1=O	23.1%	31.6µM*	19.6%	0.4	i
COc1cccc(OCc2nc3ncc(Br)cc3[nH]2)c1	u	u	36.0%	-11.5	-97.1%*
COc1ccc(NC(=O)CN(C)S(=O)(=O)c2cnc[nH]2)cc1OC	2.0%	u	1.3%	-8.9	i
Cc1oc2c(c1C(=O)c1ccc(Cl)cc1)C(=O)C(=O)c1ccccc1-2	2.7%	-29.0%	56.2µM*	9.5	i
COc1ccccc1CCNC(=O)c1ccc(OC)c(OC2CCN(C(C)C)CC2)c1	-0.4%	-4.6%[15.4 µM]	22.3%	-18.4	i
COc1ccc(NC(=O)Cn2ccn(-c3ccccc3)c(=O)c2=O)cc1	1.5%	x	x	-0.8	x
COc1ccc(Cl)cc1NC(=O)c1c(NCc2ccc(C)o2)sc2c1CCCC2	0.7%	x	x	-61.3*	x
COc1ccc(N2C(=O)CC(Cc3ccccc3)C2=O)cc1 (configuration not stated)	1.8%	-1.2%	11.7%	9.4	-88.6%*
CCN1C(=O)S/C(=C/c2cn(C)c3ccccc23)C1=O	-4.8%	-39.2%	9.3%	2.3	i
O=C(CCCSc1nc2ccccc2[nH]1)N1CCN(c2ccccc2)CC1	-0.1%	2.6%	-11.3%	-1.7	i
O=c1c2ccccc2sn1-c1cc(S(=O)(=O)N2CCOCC2)ccc1N1CCOCC1	4.8%	-5.4%	-14.8%	0.1	i
Cc1cc(C)n2c(SCC(=O)Nc3c(C)n(C)n(-c4ccccc4)c3=O)nnc2n1	0.6%	u	7.6%	-10.1	i
O=C(NC1CCCCCCC1)c1cc(COc2ccc3ncccc3c2)on1	4.0%	3.4%[15.4 µM]	39.8µM*	-20.9	i
Cc1ccc(-n2ncc(C(=O)NC3CCCCC3)c2C2CCN(C(=O)OC(C)(C)C)CC2)cc1	0.7%	x	x	-6.1	x
O=c1cc(O)c(Cl)c[nH]1	x	x	x	-18.0	x
O=C(NCC1CCN(Cc2ccc(F)cc2)CC1)c1cc2ccc3cccnc3c2[nH]1	-2.8%	x	x	-21.9	x
COc1ccc(NC(=O)CN(c2cc(C)cc(C)c2)S(=O)(=O)c2c(C)n[nH]c2C)cc1	0.0%	-34.5%	-19.5%	x	i
COc1ccc(CCNC(=O)c2ccc(N(C)S(=O)(=O)c3ccc(C)cc3)cc2)cc1OC	1.1%	5.6%	28.2µM*	-2.2	i
Cc1cccc(C(=O)Nc2nnc(S(=O)(=O)N(C)Cc3ccco3)s2)c1	14.1µM*!	38.1%	-8.7%	2.9	i
CCOc1cc(-c2ccc(OC(=O)c3ccccc3Cl)c(OC)c2)cc(=O)c2c(C)oc(C)c12	-0.7%	x	x	-73.0*	x
COc1ccc(-n2c(=S)[nH]c3cc(C(=O)Nc4cc(OC)c(OC)c(OC)c4)ccc3c2=O)c(OC)c1	0.8%	-1.4%[15.4 µM]	-17.5%	-23.1	i
SMILES	RXFP1 agonist	gsp ag	gsp antagonist	RXFP1 antagonist	Akt phos inh
O=C1CC(Sc2nnc(-c3ccccc3O)o2)C(=O)N1c1ccccc1 (configuration not stated)	11.8%	-1.4%	-10.0%	10.6	i
O=C(Nc1nnc(Cc2ccccc2)s1)c1cccs1	11.1%	6.8%	4.6%	-1.9	-81.9%*
N#Cc1c(N)nc2c(c1-c1cccc(O)c1)CCCCCC2	0.6%	u	2.1%	-8.8	i
COc1ccccc1C(=O)Nc1ccc(C(=O)Nc2ccccc2C(=O)O)cc1	2.0%	u	35.5µM*	-18.0	i
CCCCNC(=O)c1cnn2c(C)c(Cc3c(C)cc(C)cc3C)c(C)nc12	1.2%	x	x	-60.9*	x
CC1CC(=O)c2cnc(Nc3ccccc3)nc2C1 (configuration not stated)	-0.1%	3.9%	2.1%	4.0	i
COc1cccc(Nc2nc3cc(Cl)c(Cl)cc3nc2-n2nc(C)cc2C)c1	-1.1%	x	x	-2.0	x
O=C(c1ccccc1O)N1N=C(c2ccccc2)CC1(O)C(F)(F)F (configuration not stated)	-0.6%	-94.0%	1.4%	-76.2*	i
CN(C)CCC(=O)N1C/C(=C/c2ccccc2)C(=O)/C(=C\c2ccccc2)C1	x	-14.4%	-28.1%	-113.5*	i
CC(=O)c1sc(N/N=C\c2c(O)ccc3ccccc23)nc1C	x	12.0%	-6.0%	-82.2*	i
CCCCOc1ccc(-c2c(C(=O)Nc3ccccc3)c(C)[nH]c(=S)c2C#N)cc1	22.4µM*	2.51µM*	14.5%	28.1	i
CCOc1ccc(C2C(=O)N(C3CCCCCC3)CC(=O)N2CCc2ccc(Cl)cc2)cc1OC (configuration not stated)	2.2%	x	x	-3.0	x
N[C@H](C(=O)O)[C@@H](O)c1ccc(O)c(O)c1	x	x	x	18.9	x
Cc1nc(C2CCCCC2)c(-c2ccc(S(N)(=O)=O)c(F)c2)o1	x	x	x	-16.7	x
Cc1cccc2sc(NNC(=O)C3=COCCO3)nc12	-1.7%	-5.0%[15.4 µM]	x	-60.8*	i
CCN(CCCNC(=O)c1cc2cc3cc(C)ccc3nc2s1)c1cccc(C)c1	-1.6%	x	x	-3.0	x
Cc1ccc(-c2cc(C(F)(F)F)n3ncc(C(=O)O)c3n2)cc1	0.4%	-3.1%	-13.2%	5.3	i
Cc1cc(O)c(CN2CCN(c3ccccc3)CC2)c2oc(=O)cc(C)c12	17.8µM*	x	x	-7.5	x
CC(C)Oc1ccc(C(=O)NCc2cccnc2)cc1	-0.1%	-40.6%	0.9%	-10.9	-118.9%*
Cc1ccc(C(=O)N/C(=C/c2ccco2)C(=O)Nc2cccc(C)c2)cc1	1.8%	9.5%	-0.9%	19.5	i
Cc1ccc(C(=O)Nc2nc(=O)n(C)s2)cc1	0.6%	-21.8%	22.4µM*	-6.7	i
COC(=O)COc1ccc(NS(=O)(=O)c2cccc([N+](=O)[O-])c2)cc1	0.9%	-3.3%[15.4 µM]	u	-65.8*	i

Screening data (PubChem BioAssay)
